From PubChem
Rin1-Abl PPI inh: human Rin1-Abl interaction inhibition. P00519+Q13671. TR-FRET Rin1/Abl binding, biochemical. inhibition, % at 7.35 µM. 360,000 compounds, 0.4% hits. AID 588664; in the data active means inhibition above about 5%, passing the limit was not always enough
LEDGF integ inh: blocks HIV-1 LEDGF/p75-dependent DNA integration. TR-FRET IN-LEDGF/p75 DNA integration, Eu/Cy5. inhibition, % at 3.7 µM. 370,000 compounds, 0.64% hits. AID 743269;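 active means inhibition above the screen-wide mean plus 3 SD, cut at about 13% in these data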;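 further: signal is the Cy5 over europium emission ratio at 671 and 618 nm; 0% = plate median of compound wells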
Neddyl block: cullin neddylation inhibition; TR-FRET cullin neddylation, biochemical; P61081+Q13564; AID 651699; calls only at 25 µM; 360,000 compounds, 0.58% hits; in the data active means inhibition above about 36%
Target sequence (P61081 whole entry, looked up): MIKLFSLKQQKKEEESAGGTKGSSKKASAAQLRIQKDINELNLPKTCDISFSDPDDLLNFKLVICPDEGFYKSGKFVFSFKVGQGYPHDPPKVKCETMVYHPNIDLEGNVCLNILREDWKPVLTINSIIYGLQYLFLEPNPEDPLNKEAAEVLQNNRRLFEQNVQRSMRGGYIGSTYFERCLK
Target sequence (Q13564 whole entry, looked up): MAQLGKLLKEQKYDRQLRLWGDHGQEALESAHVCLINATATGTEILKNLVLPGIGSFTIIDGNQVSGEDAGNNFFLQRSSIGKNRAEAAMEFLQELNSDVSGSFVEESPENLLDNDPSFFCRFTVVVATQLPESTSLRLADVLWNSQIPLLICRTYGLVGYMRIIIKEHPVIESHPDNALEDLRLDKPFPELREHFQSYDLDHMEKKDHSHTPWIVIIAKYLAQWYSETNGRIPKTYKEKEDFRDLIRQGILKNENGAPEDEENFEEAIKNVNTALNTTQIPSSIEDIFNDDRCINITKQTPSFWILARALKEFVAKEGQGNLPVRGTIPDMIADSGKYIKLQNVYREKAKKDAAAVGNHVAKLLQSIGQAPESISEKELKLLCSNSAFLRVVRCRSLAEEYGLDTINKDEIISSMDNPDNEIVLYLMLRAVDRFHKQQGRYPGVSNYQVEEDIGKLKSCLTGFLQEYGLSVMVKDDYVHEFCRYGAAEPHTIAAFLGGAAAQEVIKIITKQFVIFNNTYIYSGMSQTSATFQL
KLK7 zymogen act: proKLK7 (human) activation, primary screen; purified proKLK7, EDANS-DABCYL substrate fluorescence; 100% is mature enzyme control, 0% vehicle; 370,000 compounds, 0.9% hits; P49862; activation, % at 7 µM;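 active means activation above the mean of all tested compounds plus 3 SD, computed per campaign excluding outliers beyond control limits, cut at about 13% in these data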
MBD2 inh: blocks human MBD2 binding to methylated DNA; Q9UBB5; 370,000 compounds, 0.31% hits; TR-FRET, MBD2 binding to methylated oligonucleotide; inhibition, % at 4.4 µM; in the data active means inhibition above about 13%
UHRF1 MBD2 ctr: blocks human UHRF1 binding to methylated DNA. UHRF1 binding to methylated oligo, TR-FRET. inhibition, % at 4.4 µM. 370,000 compounds, 0.75% hits; in the data active means inhibition above about 21%;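 further: UHRF1 SRA domain binding a hemimethylated CpG hairpin DNA probe; 0% = median of test compound wells and 100% = reference inhibitor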
proKLK7 act conf: proKLK7 activation, confirmation; shares compounds with KLK7 zymogen act; purified proKLK7, EDANS-DABCYL substrate fluorescence; scaled: vehicle 0, mature enzyme 100; activation, % at 7 µM; 3,200 compounds, 68% hits;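 active means activation, as change over the incubation, above the mean of all tested compounds plus 3 SD, cut at about 13% in these data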
EDANS interfere: counter-screen for kallikrein-7 activators: EDANS-DABCYL optical interference | shares compounds with KLK7 zymogen act | 3,200 compounds, 80% hits | EDANS-DABCYL substrate fluorescence interference, no enzyme, 4 h; solvent 0%, active enzyme control 100% | activation, % at 7 µM;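 active means activation above the all-compound mean plus 3 SD, ignoring values outside control-based bounds, cut at about 4.8% in these data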;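 further: value is the 4 h activation minus the activation read at time zero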
EDANS interf: optically interferes with EDANS-DABCYL fluorescence, kallikrein-7 activator counter-screen; shares compounds with KLK7 zymogen act; EDANS-DABCYL peptide fluorescence interference, no enzyme; EC50, µM; 250 compounds, 20% hits; AID 720493;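 active means compounds that raise the fluorescence signal in this interference counterscreen, with EC50 at or below 10 µM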;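 further: intact quenched peptide substrate alone read at 355 nm excitation and 520 nm emission; signal is fluorescence gain from T0 to T4 after four hours at room temperature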
An asterisk follows results filed as active; i = inactive; x = no result shown. An excerpt weighted towards active compounds, which were near 3.1% of everything screened.

SMILES	Rin1-Abl PPI inh	LEDGF integ inh	Neddyl block	KLK7 zymogen act	MBD2 inh	UHRF1 MBD2 ctr	proKLK7 act conf	EDANS interfere	others
N/C(=N\OC(=O)c1ccc([N+](=O)[O-])cc1)c1cccnc1	0.7	1.4	i	-0.4	4.8	2.1	x	x
O=C(Nc1ccc(F)cc1)c1cccnc1NCCc1ccccc1	-1.3	-4.5	i	0.6	4.1	2.0	x	x
CCCC[C@@H]1C(=O)N2N=Cc3cc(C)c(C)cc3[C@H]2N2N=Cc3cc(C)c(C)cc3[C@@H]12	x	2.0	x	0.3	7.3	5.0	x	x
COc1ccc(CNC(=O)c2ccc3c(c2)N(C)CCS3)cc1	-4.0	-6.6	x	34.7*	-2.0	0.3	7.8	33.3*
O=C1[C@H]2C(c3ccccc3)=NN(c3ccccc3)[C@H]2C(=O)N1c1ccccc1	6.9	-3.3	i	22.4*	-1.1	-1.4	-364.0	-297.4
CNc1cnc(-c2ccc(F)c(F)c2F)cn1	-5.4	5.0	x	12.7*	-5.6	-0.3	12.8*	12.8*
CCN(C(=O)COC(=O)CNC(=O)c1ccc(Cl)cc1Cl)c1c(N)n(Cc2ccccc2)c(=O)[nH]c1=O	-2.0	2.9	i	-0.2	-3.7	4.5	x	x
CCCCc1cc(=O)oc2c(CN3CCCC3)c(O)ccc12	-0.7	-4.9	x	77.2*	-3.8	0.6	65.5*	74.5*
COc1ccc(-c2cc(C(=O)OCC(=O)N3CCCC3)c3ccccc3n2)cc1	0.1	0.5	x	16.9*	-0.7	0.5	-17.5	-28.4
O=C(O)CCc1nn2c3ccccc3n(CCN3CCCCC3)c2nc1=O	2.5	0.0	x	46.2*	-2.9	-4.0	7.5	11.0*
COc1cc(-c2c(CCO)sc3ccccc23)cc(OC)c1OC	x	0.8	i	0.9	0.7	1.0	x	x
CC1=CC(c2ccc(Cl)cc2)n2nc(N3C(=O)CCC3=O)nc2N1 (configuration not stated)	-1.1	x	x	x	x	x	x	x
Cc1ccc(N2C=Nc3ccc(C)c4nc(C)cc2c34)cc1	-5.7	-0.9	x	49.5*	0.1	-1.3	-19.6	-21.3
CC(C)C[C@@H]1COc2cc(N3CCSCC3)ccc2S(=O)(=O)N1C	x	0.0	x	0.3	3.3	-0.4	x	x
Nc1nc(Br)c2c(F)cccc2c1-c1ccccc1	6.1	2.2	i	1.9	-4.0	5.0	x	x
COc1ccc(N2CCN(CCCNC(=O)CN3C(=O)COc4ccccc43)CC2)cc1	-5.6	-0.1	i	-0.6	1.0	15.6	x	x
Cc1cccc(-n2nc3c(c2NC(=O)c2ccco2)CS(=O)C3)c1C (configuration not stated)	-0.6	-2.3	i	-0.1	9.7	-1.0	x	x
C=CCN1C(=O)[C@H](CC(=O)NCc2cccc3ccccc23)[C@@]2(C(=O)OCC)CCCC=C12	x	3.6	x	0.3	-2.3	0.8	x	x
CC1=C(C(=O)N2CCCCCC2)CC(CC(=O)NCCc2ccccn2)C(=O)N1CCCN1CCCC1=O (configuration not stated)	x	-5.1	i	-0.3	1.4	1.6	x	x
Cc1cccc(CN(C(=S)Nc2c(C)cccc2C)c2cccnc2)c1	-1.5	0.0	i	0.4	1.0	-0.4	x	x
CCCC(=O)Nc1c(-c2ccc(OC)cc2)c(=O)c2ccccc2n1C	4.8	2.7	x	17.1*	-4.2	-3.7	19.8*	16.6*	EDANS interf=i
CCCCNC(=O)CCC(=O)Nc1ccc2nc(N3CCN(C)CC3)cc(C)c2c1	-2.3	4.2	i	1.0	-1.1	-0.3	x	x
Cc1nnc(NC(=O)CSc2nnc(CC(=O)Nc3ccccc3F)n2C)s1	1.0	3.0	i	-0.5	2.7	-2.4	x	x
COc1cccc(-c2nn(-c3ccccc3)cc2CO)c1	0.1	1.0	i	-0.6	-6.1	-1.8	x	x
COc1cc2c(cc1OC)CN(Cc1ccc(F)cc1)CC2	-5.6	6.4	x	38.5*	-1.5	0.6	13.9*	17.9*
SMILES	Rin1-Abl PPI inh	LEDGF integ inh	Neddyl block	KLK7 zymogen act	MBD2 inh	UHRF1 MBD2 ctr	proKLK7 act conf	EDANS interfere	others
COc1ccc(NC(=O)c2cc(-c3ccco3)on2)cc1OC	1.9	-3.7	i	54.9*	8.7	6.6	20.5*	4.8*	EDANS interf=i
COC(=O)[C@@]12CCCCC3=C1N(CCC3)C(=O)[C@H]2CC(=O)N1CCCC1	x	0.7	x	0.2	2.9	0.8	x	x
COc1ccc(/C=C/C(=O)Nc2ccncc2)cc1OC	-4.2	-7.0	x	17.4*	-2.4	0.7	12.8*	13.1*
O=C(Cn1ccccc1=O)c1ccc(Cl)cc1	2.3	2.5	i	-0.5	3.1	-2.8	x	x
O=C1c2ccccc2NC(c2ccncc2)N1c1ccccn1 (configuration not stated)	0.8	1.0	x	35.9*	4.3	0.2	18.4*	29.4*
COc1ccc(C2Nc3ccccc3C(=O)N2NS(C)(=O)=O)c(OC)c1 (configuration not stated)	4.1	-1.7	x	68.6*	1.6	-1.2	10.6	15.1*
O=C(O)C(=Cc1ccc([N+](=O)[O-])cc1)c1ccccc1	x	-0.9	x	-0.5	-5.1	0.3	x	x
Cc1ccc(S(=O)(=O)c2cc3ccc(O)cc3oc2=O)cc1C	0.1	0.0	x	43.6*	-3.9	-2.8	62.0*	67.9*
CC1CN(C(=O)COC(=O)c2cncc(Br)c2)CC(C)O1 (configuration not stated)	-1.9	-1.3	i	-0.4	-1.3	11.5	x	x
c1ccc2c(c1)NC(c1ccncc1)n1c-2nc2ccccc21 (configuration not stated)	-1.8	-0.9	x	28.9*	0.7	0.4	0.0	3.0
O=C(NCC1CCCO1)c1cc(-c2ccco2)nc2ccccc12 (configuration not stated)	-3.4	3.9	x	59.1*	12.7	10.1	66.5*	67.8*
Nc1nc2ncccc2cc1C(=O)NC1CCCCC1	x	5.0	x	24.4*	-4.7	-2.4	19.5*	24.7*
c1cncc(C2Nc3ccccc3-c3nc4ccccc4n32)c1 (configuration not stated)	3.2	-2.4	x	55.7*	-3.9	-2.6	5.1	5.7*
COc1cc(C(=O)N(C)C2CCCCC2)cc(OC)c1OC	1.2	0.9	i	-0.1	-10.2	-0.8	x	x
CCN(CC)CCN1C(=O)c2ccccc2NC1c1cccc(F)c1 (configuration not stated)	-3.0	1.4	x	71.5*	-4.3	2.3	34.8*	33.4*
Cc1cc(=O)oc2c(CN3CC(C)OC(C)C3)c(O)c(Cl)cc12 (configuration not stated)	3.4	1.4	x	149.4*	-1.0	2.0	67.2*	74.4*
COc1ccc(-c2cn3cc(C(=O)NN)ccc3n2)cc1	-1.2	6.2	x	39.7*	-3.8	1.1	7.7	10.0*
